From the supplement of paper PMC3334620
Whole data set: some 33,000 sequences, median “E-score (-0.5 to 0.5)” near -0.0014, cut for the highest 2% near 0.25. This excerpt belongs to a sample that is enriched for the highest values.

Biological target: T1, Cad1 (UniProt P24813)
T1 sequence: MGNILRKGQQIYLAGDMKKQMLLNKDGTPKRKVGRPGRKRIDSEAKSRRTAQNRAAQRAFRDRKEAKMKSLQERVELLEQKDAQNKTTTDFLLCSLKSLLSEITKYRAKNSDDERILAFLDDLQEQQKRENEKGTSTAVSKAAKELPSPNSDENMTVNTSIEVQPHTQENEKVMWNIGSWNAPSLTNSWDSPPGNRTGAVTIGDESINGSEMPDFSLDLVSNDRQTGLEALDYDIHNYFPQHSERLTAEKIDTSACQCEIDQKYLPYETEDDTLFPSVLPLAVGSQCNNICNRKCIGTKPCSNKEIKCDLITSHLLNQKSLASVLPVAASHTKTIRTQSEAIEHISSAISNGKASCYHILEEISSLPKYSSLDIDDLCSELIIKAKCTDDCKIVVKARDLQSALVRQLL
Assay: PBM E-score (8-mer binding enrichment) (E-score (-0.5 to 0.5)); higher = stronger / more preferred TF binding
Details: protein concentration: 100 nM; construct: GST-full length
Experimental: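 Universal 'all 10-mer' protein binding microarrays (Agilent AMADID 015681) probed with GST-tagged S. cerevisiae TFs (full-length or DBD) made by in vitro transcription/translation (PURExpress), about 100-200 nM. Bound TF was detected with fluorescent anti-GST. Each ungapped 8-mer (which stands for itself and its reverse complement) is scored by the PBM enrichment score (E-score), a modified Wilcoxon-Mann-Whitney statistic from -0.5 to +0.5, computed with the Universal PBM Analysis Suite. Scale: above 0.35 generally sequence-specific binding.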

Sequence | PBM E-score
ATAAGCCA | 0.063
CGAGGCGA | 0.0962
AAATAGTC | -0.0981
ACAATACA | 0.0445
CCAAATAC | 0.013
ACTGATTG | 0.0651
TCCTCCCA | -0.144
CAACCGCA | 0.066
ATATACTA | 0.259
GACATATA | 0.0919
ATGTCGAA | -0.00122
CAACACTA | 0.19
ACTCCCGA | 0.0151
AAGACCTT | -0.0766
ATTGCTAG | 0.014
CGGAAACG | -0.0175
ACCGTATA | -0.00739
ATCCTAAA | -0.12
CCAGGACA | 0.0769
GACCGGGC | -0.104
TAATAACA | 0.15
CAATCGAA | 0.0916
ACTTATCA | 0.116
AATCGTGC | 0.276
AAGTCGAT | 0.0428

Sequence | PBM E-score
TAACATAA | 0.287
CGCAGATC | 0.098
ACAATTGG | -0.0197
TTATCAAA | 0.3
CCCAAAAA | -0.0252
AGTCCTTG | -0.0247
GATATATC | 0.211
AATCACGT | 0.184
ACTGGAGG | 0.0173
GGTCGACC | 0.263
TACCCAGA | 0.109
CAGCGGTC | -0.229
AAGGCTGA | -0.00348
CCTTATCA | 0.257
ACAGCTGT | 0.261
TAATCCAA | 0.255
CTCGGGCA | 0.0974
GGAAAGAA | -0.177
AACTTGAT | 0.268
GATGACTA | 0.172
CTTATTAC | 0.218
CTTATTTC | 0.304
GTGACCAA | 0.0231
ATTACTCA | 0.325
GTACCATA | -0.158

Sequence | PBM E-score
ACTAACAG | 0.193
CTTATACC | 0.0668
ATCTCGCC | -0.0589
CGCGCAAC | 0.2
ATATATCA | 0.134
CCGCGCCG | 0.174
CTATTACA | 0.123
AAATATGA | 0.234
ATGACTAA | 0.377
GGGTCGTA | -0.236
ATTATCAG | -0.0126
ATGCATCG | 0.114
TACATTAA | 0.26
GGTAGCCA | -0.0237
TCACGTGA | 0.125
ATTTGTAA | 0.411
ATAATCAA | 0.157
AAACATAT | 0.25
TCGTCTAA | -0.0389
AGTACGCA | -0.129
AGTGATGC | -0.0338
GTTTATTA | 0.293
ATTGCGCA | 0.103
CGTCCGTA | -0.0771
GACGTATC | -0.107

Sequence | PBM E-score
AAGGGGCT | 0.0431
CGCCCTGC | -0.128
ATTCGCGC | 0.17
GCCATAAA | 0.125
AATAAATC | -0.0137
AGATCACA | -0.0498
ACCCTCTC | -0.183
AGATCCCG | 0.281
AATGTAAT | 0.324
TAATAAAA | 0.226
AGATTACC | 0.107
GGAAGACA | -0.0527
GACTGATC | -0.075
ACCCTCTA | -0.192
GACAAAGC | 0.06
AAACATAC | -0.123
AAAGGACT | -0.224
CGCGCACA | 0.257
AATTACAG | 0.161
CTGTTCGA | -0.08
GTCGCGAA | 0.0594
ATAAATTC | 0.091
CCGCGCGC | 0.144
CTTAATGA | 0.00816
CCTTAGTA | 0.0752

Sequence | PBM E-score
CGTCGACC | 0.118
ACAACCAT | 0.281
AATCCGGA | 0.306
ACACCGCC | 0.0284
TCTAATAA | 0.0758
AGACCACA | -0.0838
CTGTCACA | 0.0656
AATTACAC | 0.148
GAACTTAA | 0.116
CTTTAATA | 0.218
ATGCATCA | 0.308
ACTGACAC | -0.0887
ACTATATC | 0.109
AATAATCA | 0.218
ATTAATGA | 0.306
GAACAAAC | 0.0779
ATGAGGAC | -0.0183
GCGGGTCC | -0.207
AGTATATC | 0.0175
AGCGCTAA | 0.212
GCTCAGAC | -0.0381
ACGATCGA | 0.254
CGCGCAGA | 0.287
ACGATTGC | 0.213
GCGCTTAA | 0.106

Sequence | PBM E-score
GCGTCGAC | 0.252
AGCGCGCT | 0.152
CCAAAAAC | 0.116
TCATATAA | -0.00059
AATCGGAG | 0.0523
AGTTTCCG | 0.105
TGCGTGAA | 0.0712
CTTGTTAA | -0.0916
AAGTCATG | 0.0989
AAGCCTTG | 0.00151
CGTGCGAA | 0.036
GCAATACA | 0.291
TGCTTACA | 0.235
ATATTGTA | 0.0624
GATTACGA | 0.318
ATCAGCAT | 0.192
CCTAATAA | 0.0868
CAACCGAA | 0.168
CCATTATC | 0.0253
ACTAATGC | 0.275
CTATCGTA | -0.0798
GGCATAAC | 0.0911
GTCATGAC | 0.288
GCCGCGGA | -0.00234
ACAGCTAT | -0.0503

Sequence | PBM E-score
ATTACAGA | 0.152
AATATTGC | 0.294
ATTATTCC | 0.131
GCGAACAA | 0.275
CCCAGCGG | -0.264
CTAACCTA | -0.129
ATTAGCAG | 0.0216
GGCCTTGA | 0.0013
ACCCACTA | 0.107
ATAAGCAA | 0.296
CATTTTAC | 0.198
ATTGAATA | 0.281
AATAACGC | -0.0922
CACATAAG | 0.00562
ATTTATAC | 0.226
ATATCGCG | 0.267
CCCTTTAA | -0.135
CAAGCTTG | -0.294
CGATCCGA | 0.251
CTGTCGAC | -0.0383
ATCGTGCA | 0.166
AATGTAAA | 0.193
ACTGGGAA | -0.0452
TGAAAGAA | 0.253
AATGCATT | 0.229
